{
  "source": "paper doi:10.1101/2024.03.05.583629",
  "data": [
    {"target": "pT7_6His-AlfaTag-HOXD13 (human, UniProt P35453 263-343)", "sequence (P35453 263-343)": "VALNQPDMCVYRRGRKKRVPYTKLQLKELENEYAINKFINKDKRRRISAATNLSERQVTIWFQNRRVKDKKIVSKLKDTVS", "assay": "PADIT-seq", "details": "dsDNA, one strand shown", "units": {"binding signal": "log2FC"}, "values": [
      {"sequence": "CTCGAGGATATCAAGATCTGGCCTCGGCCGCATACGCGGAACCTCTAGCTAGCCGACTCACTATAGGGATAATCGCCCTGAGCAAAGACC", "binding signal": "-1.09 ± 0.122"},
      {"sequence": "CTCGAGGATATCAAGATCTGGCCTCGGCATTTTAGTCGGAACCTCTAGCTAGCCGACTCACTATAGGGATAATCGCCCTGAGCAAAGACC", "binding signal": "-0.427 ± 0.127"},
      {"sequence": "CTCGAGGATATCAAGATCTGGCCTCGGCATTTTACAAGGAACCTCTAGCTAGCCGACTCACTATAGGGATAATCGCCCTGAGCAAAGACC", "binding signal": "3.41 ± 0.0871"},
      {"sequence": "CTCGAGGATATCAAGATCTGGCCTCGGCGCAATAAAAGGAACCTCTAGCTAGCCGACTCACTATAGGGATAATCGCCCTGAGCAAAGACC", "binding signal": "2.76 ± 0.0728"},
      {"sequence": "CTCGAGGATATCAAGATCTGGCCTCGGCCGAATAAAAGGAACCTCTAGCTAGCCGACTCACTATAGGGATAATCGCCCTGAGCAAAGACC", "binding signal": "1.27 ± 0.0923"},
      {"sequence": "CTCGAGGATATCAAGATCTGGCCTCGGCTGTATAAAAGGAACCTCTAGCTAGCCGACTCACTATAGGGATAATCGCCCTGAGCAAAGACC", "binding signal": "2.01 ± 0.0809"},
      {"sequence": "CTCGAGGATATCAAGATCTGGCCTCGGCGCGTTTGCGGGAACCTCTAGCTAGCCGACTCACTATAGGGATAATCGCCCTGAGCAAAGACC", "binding signal": "-0.387 ± 0.156"},
      {"sequence": "CTCGAGGATATCAAGATCTGGCCTCGGCCGAGTAAAAGGAACCTCTAGCTAGCCGACTCACTATAGGGATAATCGCCCTGAGCAAAGACC", "binding signal": "0.186 ± 0.114"},
      {"sequence": "CTCGAGGATATCAAGATCTGGCCTCGGCGTTTTAATTGGAACCTCTAGCTAGCCGACTCACTATAGGGATAATCGCCCTGAGCAAAGACC", "binding signal": "2.42 ± 0.0771"},
      {"sequence": "CTCGAGGATATCAAGATCTGGCCTCGGCTTTTTATCTGGAACCTCTAGCTAGCCGACTCACTATAGGGATAATCGCCCTGAGCAAAGACC", "binding signal": "0.754 ± 0.104"},
      {"sequence": "CTCGAGGATATCAAGATCTGGCCTCGGCATTTTAATTGGAACCTCTAGCTAGCCGACTCACTATAGGGATAATCGCCCTGAGCAAAGACC", "binding signal": "2.74 ± 0.0827"},
      {"sequence": "CTCGAGGATATCAAGATCTGGCCTCGGCTTTTTATGCGGAACCTCTAGCTAGCCGACTCACTATAGGGATAATCGCCCTGAGCAAAGACC", "binding signal": "2.03 ± 0.081"},
      {"sequence": "CTCGAGGATATCAAGATCTGGCCTCGGCGGGCCACGCGGAACCTCTAGCTAGCCGACTCACTATAGGGATAATCGCCCTGAGCAAAGACC", "binding signal": "-1.1 ± 0.106"},
      {"sequence": "CTCGAGGATATCAAGATCTGGCCTCGGCCGCCCATCTGGAACCTCTAGCTAGCCGACTCACTATAGGGATAATCGCCCTGAGCAAAGACC", "binding signal": "-0.946 ± 0.119"},
      {"sequence": "CTCGAGGATATCAAGATCTGGCCTCGGCCTTTTATAGGGAACCTCTAGCTAGCCGACTCACTATAGGGATAATCGCCCTGAGCAAAGACC", "binding signal": "3.21 ± 0.0791"},
      {"sequence": "CTCGAGGATATCAAGATCTGGCCTCGGCCCCTTAAAAGGAACCTCTAGCTAGCCGACTCACTATAGGGATAATCGCCCTGAGCAAAGACC", "binding signal": "2.7 ± 0.0989"},
      {"sequence": "CTCGAGGATATCAAGATCTGGCCTCGGCCAATGGGCGGGAACCTCTAGCTAGCCGACTCACTATAGGGATAATCGCCCTGAGCAAAGACC", "binding signal": "-0.903 ± 0.11"},
      {"sequence": "CTCGAGGATATCAAGATCTGGCCTCGGCATTTTACGCGGAACCTCTAGCTAGCCGACTCACTATAGGGATAATCGCCCTGAGCAAAGACC", "binding signal": "2.16 ± 0.0812"},
      {"sequence": "CTCGAGGATATCAAGATCTGGCCTCGGCCGCCCATAAGGAACCTCTAGCTAGCCGACTCACTATAGGGATAATCGCCCTGAGCAAAGACC", "binding signal": "-0.213 ± 0.101"},
      {"sequence": "CTCGAGGATATCAAGATCTGGCCTCGGCCGGTTAAAAGGAACCTCTAGCTAGCCGACTCACTATAGGGATAATCGCCCTGAGCAAAGACC", "binding signal": "0.716 ± 0.0773"},
      {"sequence": "CTCGAGGATATCAAGATCTGGCCTCGGCAACATAAAAGGAACCTCTAGCTAGCCGACTCACTATAGGGATAATCGCCCTGAGCAAAGACC", "binding signal": "1.52 ± 0.0783"},
      {"sequence": "CTCGAGGATATCAAGATCTGGCCTCGGCGCGCATGCGGGAACCTCTAGCTAGCCGACTCACTATAGGGATAATCGCCCTGAGCAAAGACC", "binding signal": "-0.957 ± 0.123"},
      {"sequence": "CTCGAGGATATCAAGATCTGGCCTCGGCATTCTAAAAGGAACCTCTAGCTAGCCGACTCACTATAGGGATAATCGCCCTGAGCAAAGACC", "binding signal": "-0.358 ± 0.0968"},
      {"sequence": "CTCGAGGATATCAAGATCTGGCCTCGGCACTTGGGCGGGAACCTCTAGCTAGCCGACTCACTATAGGGATAATCGCCCTGAGCAAAGACC", "binding signal": "-1.04 ± 0.114"},
      {"sequence": "CTCGAGGATATCAAGATCTGGCCTCGGCATTTTACCCGGAACCTCTAGCTAGCCGACTCACTATAGGGATAATCGCCCTGAGCAAAGACC", "binding signal": "-0.0737 ± 0.0918"},
      {"sequence": "CTCGAGGATATCAAGATCTGGCCTCGGCTGCTTAAAAGGAACCTCTAGCTAGCCGACTCACTATAGGGATAATCGCCCTGAGCAAAGACC", "binding signal": "0.659 ± 0.091"},
      {"sequence": "CTCGAGGATATCAAGATCTGGCCTCGGCATCGTAAAAGGAACCTCTAGCTAGCCGACTCACTATAGGGATAATCGCCCTGAGCAAAGACC", "binding signal": "2.79 ± 0.0886"},
      {"sequence": "CTCGAGGATATCAAGATCTGGCCTCGGCTCAATAAAAGGAACCTCTAGCTAGCCGACTCACTATAGGGATAATCGCCCTGAGCAAAGACC", "binding signal": "2.74 ± 0.0786"},
      {"sequence": "CTCGAGGATATCAAGATCTGGCCTCGGCGTTTTATCGGGAACCTCTAGCTAGCCGACTCACTATAGGGATAATCGCCCTGAGCAAAGACC", "binding signal": "1.63 ± 0.0875"},
      {"sequence": "CTCGAGGATATCAAGATCTGGCCTCGGCACGTTAAAAGGAACCTCTAGCTAGCCGACTCACTATAGGGATAATCGCCCTGAGCAAAGACC", "binding signal": "1.42 ± 0.0726"},
      {"sequence": "CTCGAGGATATCAAGATCTGGCCTCGGCTTTTTACTGGGAACCTCTAGCTAGCCGACTCACTATAGGGATAATCGCCCTGAGCAAAGACC", "binding signal": "2.73 ± 0.0875"},
      {"sequence": "CTCGAGGATATCAAGATCTGGCCTCGGCTTTTTACTCGGAACCTCTAGCTAGCCGACTCACTATAGGGATAATCGCCCTGAGCAAAGACC", "binding signal": "0.725 ± 0.0977"},
      {"sequence": "CTCGAGGATATCAAGATCTGGCCTCGGCTACTTAAAAGGAACCTCTAGCTAGCCGACTCACTATAGGGATAATCGCCCTGAGCAAAGACC", "binding signal": "0.982 ± 0.0923"},
      {"sequence": "CTCGAGGATATCAAGATCTGGCCTCGGCACCCCACGCGGAACCTCTAGCTAGCCGACTCACTATAGGGATAATCGCCCTGAGCAAAGACC", "binding signal": "-1.03 ± 0.136"},
      {"sequence": "CTCGAGGATATCAAGATCTGGCCTCGGCGTTTTACTGGGAACCTCTAGCTAGCCGACTCACTATAGGGATAATCGCCCTGAGCAAAGACC", "binding signal": "2.76 ± 0.0911"},
      {"sequence": "CTCGAGGATATCAAGATCTGGCCTCGGCAAGTTAAAAGGAACCTCTAGCTAGCCGACTCACTATAGGGATAATCGCCCTGAGCAAAGACC", "binding signal": "1.07 ± 0.0825"},
      {"sequence": "CTCGAGGATATCAAGATCTGGCCTCGGCCGCTATCGCGGAACCTCTAGCTAGCCGACTCACTATAGGGATAATCGCCCTGAGCAAAGACC", "binding signal": "-0.806 ± 0.119"},
      {"sequence": "CTCGAGGATATCAAGATCTGGCCTCGGCACCCTAAAAGGAACCTCTAGCTAGCCGACTCACTATAGGGATAATCGCCCTGAGCAAAGACC", "binding signal": "0.642 ± 0.0968"}
    ]}
  ]
}
